Results reported in PubChem BioAssay AID492998 (Southern Research Specialized Biocontainment Screening …, 2010).
Hit rate of the full screen: of about 2,300 compounds, about 550 (24%) were called active. Only a sample is shown. Potency and affinity values are given separately. Values without a mark were called inactive. How the calls were made is not given here.

Assay: Vero E6 cell cytotoxicity, dose response, cytotoxicity control for non-replicating M. tuberculosis project, secondary assay (AID 492998);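 further: 100% = vehicle-treated cells and 0% = background wells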
Conditions: series mostly up to 20 µM; viability: at the top concentration

| Structure (SMILES) | viability [%] |
| --- | --- |
| C=CCOC(=O)c1ccc(-n2cnc(C)n2)nc1 | 102 |
| O=C1CCC/C(=N/Nc2ccc(Cl)cc2)C1 | 96.4 |
| CCc1nnc(N/N=C/c2c(F)cccc2Cl)n1N | 106 |
| CCc1ccc(Cc2cnc(NC(=O)C3=NCCN3)s2)cc1 | 89.2 |
| Cn1c(SCCOc2cccc(Cl)c2)nnc1-c1ccncc1 | 92.3 |
| O=C(Oc1ccccc1)c1cccc(COC(=O)c2cnccn2)c1 | 92.2 |
| O=S(=O)(c1ccc(Cl)c2ccccc12)N1CCCC1 | 90.6 |
| c1ccc(-c2noc(CC3CCCCC3)n2)nc1 | 93.4 |
| O=C(COc1ccc(Cl)cc1)Nc1ccc2[nH]ncc2c1 | 84.2 |
| CCOC(=O)C(C)Oc1ccc(OCc2ccccc2)cc1 (configuration not stated) | 85 |
| CC(C)c1ccc(OCC(=O)NCc2ccccc2)cc1 | 98.7 |
| Cc1cccc(NC(=O)c2ccc(OC3CSC3)cc2)c1 | 95.8 |
| O=C(CCNc1ccc(Cl)cc1)c1cccs1 | 93.9 |
| Cc1ccc(CC(=O)N2CCN(c3ccc([N+](=O)[O-])cc3)CC2)cc1 | 81.7 |
| O=C(N/N=C/c1ccc([N+](=O)[O-])o1)c1ccc(NS(=O)(=O)c2cccs2)cc1 | 86.5 |
| O=[N+]([O-])c1ccc(CN2CCN(c3ccccc3)CC2)o1 | 116 |
| O=C(NNC(=O)c1cccs1)c1ccc(Br)o1 | 104 |
| O=[N+]([O-])c1ccc(N2CCN(Cc3ccc([N+](=O)[O-])o3)CC2)cc1 | 87 |
| O=C(c1cccs1)N1CCN(c2ccc(Cl)cc2)CC1 | 98.4 |
| O=C1CCCC(O)=C1C=Nc1ccc2c(c1)oc1ccccc12 | 88.5 |
| CCCCCCOc1ccc(C(=O)O)cc1C#N | 92.4 |

| Structure (SMILES) | viability [%] |
| --- | --- |
| CCC(=O)c1ccc(OC(=O)c2ccc(Br)o2)cc1 | 94 |
| Cc1cccc2nc(CSc3nc4cc([N+](=O)[O-])ccc4s3)cn12 | 97.2 |
| Cc1nc2scc(-c3ccccc3)c2c(=O)o1 | 102 |
| C=CCn1c(C)cc(C2=NNC(=NCc3ccccc3)SC2)c1C | 84.2 |
| Cc1ccc2c(c1)c1c3n2CCN=C3CCC1 | 109 |
| CCNC(=O)COC(=O)c1ccc(-c2nc3ccccc3s2)s1 | 109 |
| O=C(N/N=C/c1ccc[nH]1)c1ccncc1 | 103 |
| Cc1ccsc1/C=N/NC(=O)c1ccncc1 | 106 |
| Cc1ccc(/C=N/NC(=O)c2ccncc2)o1 | 100 |
| O=C(N/N=C/c1cccc2nccnc12)c1ccncc1 | 104 |
| Clc1ccccc1CSc1nnc([C@@H]2CCCN2)o1 | 98.8 |
| Cc1cccc(Cc2cnc(NC(=O)C3=NCCN3)s2)c1 | 85.1 |
| C=C[C@]1(C)C=C2CCC3[C@](C)(CCC[C@@]3(C)C(=O)O)C2CC1 (some centres not stated) | 100 |
| S=C1NC2(CCCC2)N=C1c1ccccc1 | 107 |
| Cc1ccc(C)c(NC(=O)COC(=O)c2cc3ccccc3oc2=O)c1 | 112 |
| CN1CCC(O)(c2ccccc2)C(C(=O)c2ccccc2)C1 (configuration not stated) | 70.1 |
| Cc1cccc(N2CCN(C(=O)Cn3sc4nc(C)cc(C)c4c3=O)CC2C)c1 (configuration not stated) | 82.3 |
| CCCOC(=O)NC1CCS(=O)(=O)C1 (configuration not stated) | 93.6 |
| O=C(CN1CCN(c2ccc([N+](=O)[O-])cc2)CC1)Nc1ccccn1 | 93.9 |
| O=C(Nc1nccs1)c1ccc(COc2ccc(Cl)cc2)o1 | 99.7 |
| O=C(Nc1nnc(COc2ccc(Cl)cc2)s1)c1ccco1 | 102 |

| Structure (SMILES) | viability [%] |
| --- | --- |
| Cc1csc(NC(=O)c2cc([N+](=O)[O-])cc([N+](=O)[O-])c2)n1 | 90.4 |
| CC(C)(C)c1csc(NC(=O)c2ccccc2O)n1 | 76.7 |
| O=C(Nc1ncccn1)c1ccc([N+](=O)[O-])o1 | 91.3 |
| Fc1cccc2sc(N3CCCC3)nc12 | 102 |
| O=C(CCC1CCCC1)NCc1ccccn1 | 95.9 |
| CCN(CC)S(=O)(=O)c1ccc(C(=O)OCn2nnc3ccccc3c2=O)cc1 | 102 |
| Nc1ccc(Br)c2cccnc12 | 78.7 |
| CCN(CC)c1ccc(-c2sc(Nc3ccccc3)n[n+]2-c2ccc(F)cc2)cc1 | 94.7 |
| Cc1cc(C(=O)N/N=C/c2cccc(Cl)c2Cl)no1 | 98.8 |
| CSc1ccc(NC(=O)Nc2cccn(Cc3ccccc3)c2=O)cc1 | 70 |
| CCN(CC)c1ccc(NC2CC(=O)N(CCc3ccc(OC)cc3)C2=O)cc1 (configuration not stated) | 87 |
| CN1C(c2ccccc2)CC(=NO)CC1c1ccccc1 (configuration not stated) | 101 |
| COc1ccc(-c2nnc(SCC(C)C)o2)cc1 | 97.1 |
| O=C(COc1ccccc1)Nc1nnc(-c2ccc3c(c2)CCCC3)o1 | 108 |
| COc1ccc(-c2nnc(NC(=O)C3=COCCO3)o2)cc1 | 98.6 |
| O=C(CNC(=O)c1ccc(Br)cc1)c1ccc(Br)cc1 | 102 |
| COC(=O)COc1ccc(-c2ccc(F)cc2)cc1C=O | 109 |
| CC(=O)Nc1ccc(OC(=O)c2ccc(Br)c([N+](=O)[O-])c2)cc1 | 91.4 |
| CC(C)C1O/C(=N/C(=O)Nc2ccc(Cl)c(Cl)c2)NC1=O (configuration not stated) | 99.6 |
| COc1n[nH]c(C(=O)Nc2cc(F)ccc2C)c1[N+](=O)[O-] | 86.7 |
